Compound activity: PubChem BioAssay, The Scripps Research Institute Molecular Screening Center
Only some compounds are listed: those with a hit (about 3.5% of all), similar ones and a draw of the others.
FBW7 act: FBW7 E3 ligase activators, primary screen, biochemical, AlphaScreen, human; F-box/WD repeat-containing protein 7 (Homo sapiens), Q969H0; AlphaScreen FBW7–phospho-cyclin E peptide binding, activator screen; normalized activity (activation), % at 26.1 µM; 650,000 compounds, 0.13% hits; in the data active means normalized activity above about 1.9%;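 further: purified mutant Fbw7 with reduced substrate affinity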
Target sequence (Q969H0 whole entry, looked up): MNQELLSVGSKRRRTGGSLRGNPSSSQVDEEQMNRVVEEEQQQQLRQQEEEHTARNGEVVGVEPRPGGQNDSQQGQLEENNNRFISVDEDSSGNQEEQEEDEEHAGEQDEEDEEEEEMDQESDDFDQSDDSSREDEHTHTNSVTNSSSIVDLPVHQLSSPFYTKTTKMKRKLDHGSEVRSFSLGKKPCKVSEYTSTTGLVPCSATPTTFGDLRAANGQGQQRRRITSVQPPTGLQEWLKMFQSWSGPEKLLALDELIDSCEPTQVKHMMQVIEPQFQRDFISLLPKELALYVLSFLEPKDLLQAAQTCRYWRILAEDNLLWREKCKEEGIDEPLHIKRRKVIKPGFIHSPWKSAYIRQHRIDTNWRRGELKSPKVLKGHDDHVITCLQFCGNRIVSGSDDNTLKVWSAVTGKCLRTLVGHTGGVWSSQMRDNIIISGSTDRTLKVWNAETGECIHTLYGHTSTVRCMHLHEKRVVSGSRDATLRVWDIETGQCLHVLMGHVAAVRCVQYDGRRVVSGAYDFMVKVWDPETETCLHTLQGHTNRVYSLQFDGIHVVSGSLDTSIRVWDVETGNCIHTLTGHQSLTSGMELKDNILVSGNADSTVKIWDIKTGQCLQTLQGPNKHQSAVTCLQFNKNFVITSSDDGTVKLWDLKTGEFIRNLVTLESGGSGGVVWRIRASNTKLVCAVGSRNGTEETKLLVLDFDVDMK
GPR151 activ: activators of human GPR151, primary screen, cell-based, PathHunter beta-arrestin, luminescence; G-protein coupled receptor 151 (Homo sapiens), Q8TDV0; PathHunter beta-arrestin GPR151 cells; activation, % at 11.2 µM; 650,000 compounds, 1% hits; in the data active means activation above about 4.9%;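 further: 0% = median of compound wells and 100% = cells with positive control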
MITF primary: MITF inhibitors, primary screen, biochemical, AlphaScreen, human | inhibition, % at 2.6 µM | AID 1259374, 2018 | AlphaScreen MITF homodimerization, bead proximity signal | 650,000 compounds, 0.91% hits | Microphthalmia-associated transcription factor (Homo sapiens), O75030; in the data active means inhibition above about 50%;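 further: 0% = vehicle wells with protein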
TEAD-YAP inh: TEAD-YAP interaction inhibition, primary screen, TEAD-YAP interaction inhibitor project, luminescence, HEK-TIYL cells; TEAD-Gal4/YAP UAS-luciferase luminescence; inhibition, % at 9.12 µM; 640,000 compounds, 1.4% hits; in the data active means inhibition above about 32%;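 further: 0% = median of test compound wells and 100% = reference inhibitor wells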
GPR151 conf act: GPR151 activators, triplicate retest, confirmation, cell-based, PathHunter beta-arrestin, luminescence | GPR151 PathHunter beta-arrestin cells, 90 min; % of EA-reagent control over plate median | AID 1508609, 2020 | 6,700 tested, under 10 active | shares compounds with GPR151 activ | activation, % at 11.2 µM;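 active means mean percent activation across replicates above the confirmation screen cutoff of 4.91%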
GPR119 ag: GPR119 activators in beta-arrestin cells, counter-screen for GPR151 activator project, cell-based, PathHunter beta-arrestin, luminescence, triplicate. AID 1508611, 2020. shares compounds with GPR151 activ. activation, % at 11.2 µM. 90 min; 0 = compound-well median, 100 = enzyme-acceptor control. 6,700 compounds, 0.3% hits;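 active means mean percent activation in the counterscreen above 29.09%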;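 further: counterscreen on off-target GPR119 to flag nonselective hits from the GPR151 activator screen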
An asterisk follows results filed as active; nt = not tested or not shown; ! = a repeat was not active.

SMILES	FBW7 act	GPR151 activ	MITF primary	TEAD-YAP inh	GPR151 conf act	GPR119 ag
CS(=O)(=O)Nc1ccc(-c2cnc3cccc(Nc4cncnc4)c3c2)cc1	0	-2	3	-25	nt	nt
COc1ccccc1-n1c(CNC(=O)c2ccc(S(=O)(=O)N3CCCCC3)cc2)nnc1SCC(=O)Nc1nccs1	0	5.4*	2	13	-1	-7
Cc1c(C(=O)OC(C)C)sc(NC(=O)c2ccccc2F)c1C#N	0	5.8*	-1	-3	0	0
Cc1ccc(NC(=O)c2cc(S(=O)(=O)N3CCCC3)ccc2F)cc1F	0	1	18	4	nt	nt
CC(=O)Nc1ccc(NC(=O)COC(=O)c2ccc3c(c2)nc(C)n3-c2ccccc2)cc1	0	11*	0	2	1	8
CCCCCCNc1ccc([N+](=O)[O-])cc1[N+](=O)[O-]	0	-1	13	4	nt	nt
CCN(CC)C(=O)c1ccc2c(=O)n(-c3ccc(F)cc3)c(=S)[nH]c2c1	0	5.0*	-15	17	0	-18
COc1ccccc1-c1cnn2ccc(NCCO)nc12	0	1	-5	4	nt	nt
CNC(=O)/C(C#N)=C/c1c(Oc2cccc(C)c2C)nc2ccccn2c1=O	0	-3	9	28	nt	nt
CCOc1cc(C2CC(=O)NC3=C2C(=O)C(C(=O)OC)C(C)C3)cc(Cl)c1O (stereo not given)	0	8.3*	-6	-12	0	-4
CN(Cc1ccccc1)C(=O)C1CCN(S(=O)(=O)c2ccc3c(c2)OCC(=O)N3)CC1	0	6.7*	-8	-6	-1	-7
O=C(c1nc2sccn2c1CN1CCC(C(O)c2cccs2)CC1)N1CCCC1 (stereo not given)	0	3	-15	1	nt	nt
CC1(C)OC(=O)C(=CNC(CCC(N)=O)C(=O)O)C(=O)O1 (stereo not given)	0	6.4*	12	-10	1	-3
CCOc1cc(/C=N/NS(C)(=O)=O)ccc1O	0	9.0*	11	15	0	-6
O=C1c2cc(N3CCOCC3)c([N+](=O)[O-])cc2C(=O)N1CC1CCCO1 (stereo not given)	0	0	12	4	nt	nt
COc1ccccc1NC(=O)c1ccc(NC(=O)COC(=O)c2ccc(O)cc2)cc1	0	5.4*	0	13	-2	-15
Nc1ccc(-c2nc3cc([N+](=O)[O-])ccc3o2)cc1	0	-2	3	-39	nt	nt
CC12C=CC(C3OCCO3)(O1)C1C(=O)N(c3ccc(Cl)cc3)C(=O)C12 (stereo not given)	0	6.4*	5	12	0	-1
COc1ccc(CN2CCC3(CCC(CNS(=O)(=O)C(C)C)O3)CC2)cc1 (stereo not given)	0	6.3*	-3	0	0	3
CC(=O)N1CCc2c(sc(NC(=O)c3ccccc3Cl)c2C#N)C1	0	3	-8	11	nt	nt
CCCn1nnc(NC(=O)C(C)Oc2ccc(Cl)cc2Cl)n1 (stereo not given)	0	4.9*	6	7	0	-8
CC(=O)N(C)c1ccc(NC(=O)c2ccco2)cc1	0	5.3*	8	-27	-1	-6
COCCCNc1nc2nonc2nc1N(C)Cc1ccc(F)cc1	0	5.8*	8	-2	1	5
O=C1C2C(c3ccccc3)C=CC(c3ccccc3)C2C(=O)N1c1cccc2ccccc12 (stereo not given)	1	-1	17	9	nt	nt
COc1ccccc1-c1nn2c(-c3ccc(F)cc3)nnc2s1	0	0	-16	8	nt	nt
SMILES	FBW7 act	GPR151 activ	MITF primary	TEAD-YAP inh	GPR151 conf act	GPR119 ag
CCOC(=O)C1(N(CC)CC)Sc2cc(C)ccc2NC1=O (stereo not given)	0	-2	7	-1	nt	nt
CCCCN1C(=O)CN(C2CCCCC2)C(=O)C1c1ccc(OC)c(OC)c1 (stereo not given)	0	0	-2	-11	nt	nt
O=C(Nc1nc(-c2ccc([N+](=O)[O-])cc2)cs1)C1c2ccccc2Oc2ccccc21	0	0	12	10	nt	nt
CCCCN(CC)S(=O)(=O)c1ccccc1	0	-1	-27	0	nt	nt
COc1cccc(OCCCOc2cccc3ccc(C)nc23)c1	0	5.4*	10	9	0	-6
Cc1cccc(NC(=O)CC(C)S(=O)(=O)c2ccc3c(c2)SC(C)C(=O)N3)c1C (stereo not given)	0	1	2	4	nt	nt
CCOc1ccc(C(=O)Nc2nnc(S(=O)(=O)N3CCCCC3)s2)cc1	0	5.0*	9	-16	0	-1
Cc1onc(-c2c(Cl)cccc2Cl)c1C(=O)NCc1ccccc1	0	-1	9	1	nt	nt
COc1ccc(-c2nnn(CCCC(=O)c3ccc(O)cc3)n2)cc1	0	-2	-14	14	nt	nt
CCC1CCCCN1CCN1C(=O)C2C(C(=O)Nc3cccc(C)c3)C3C=CC2(O3)C1C(=O)NC1CCCC(C)C1C (stereo not given)	0	13*	1	6	0	-5
CCN(CC)S(=O)(=O)c1cc(C(=O)Oc2cccc(NC(=O)c3ccc(Br)cc3)c2)ccc1C	0	0	-7	20	nt	nt
O=C(Oc1ccc(-c2ccccc2)cc1)N1CCOCC1	0	5.8*	-2	-40	0	-11
Cc1ccc(-c2nnc(C3CCN(S(=O)(=O)c4ccc(Cl)s4)CC3)o2)cc1	0	7.0*	0	5	0	-1
COc1ccc(NC(=O)NCc2cccs2)cc1OC	0	-1	23	-9	nt	nt
CC(C(O)c1ccc(O)cc1)N1CCC(Cc2ccccc2)CC1 (stereo not given)	0	10*!	26	-3	2	10
CCOC(=O)CC(=O)c1cc2ccc(N(CC)CC)cc2oc1=O	0	5.4*	-2	-17	0	12
COc1ccc(CN2CCN(c3ccc([N+](=O)[O-])cc3)CC2)cc1O	0	6.7*	50	36*	0	18
COCCNCCOCCOc1cccc(Cl)c1Cl	0	-1	26	-1	nt	nt
CCN(C(=O)c1cnc(N2CCN(c3ccccc3OC)CC2)c2ccccc12)c1ccc(F)cc1	0	1	-12	24	nt	nt
CCOC(=O)c1c(C)n(C)c2ccc(OCC(O)Cn3nnc4ccccc43)cc12 (stereo not given)	0	6.0*	12	12	0	4
CCC(=O)NNC(=O)C(C)Oc1ccc(Cl)cc1Cl (stereo not given)	0	1	11	-9	nt	nt
Cc1ccccc1C(=O)Nc1cccc(NCc2cc(Cl)cc([N+](=O)[O-])c2O)c1	0	2	19	-6	nt	nt
CC(=O)c1ccc(NC(=O)Cn2c(-c3nonc3N)nc3ccccc32)cc1	0	0	4	5	nt	nt
